This is an account of results in PubChem BioAssay (NCI).

This is part of a sample that, as a whole, favours compounds with a hit. Of some 83,000 tested, about 20% had one in any assay.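 Compound tested at a single concentration for 48 hours in 96-well plates; a percent growth value below 10 was scored as active.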 Unmarked numbers belong to inactive results. Active and inactive are the calls of the source.

Holding throughout (experiment): NCI-60 one-dose screen, 48 h (100 = growth as untreated, 0 = no growth, -100 = all killed)
Holding throughout (details): 10 µM unless noted

The subject of assay [1] is DU-145 prostate.
For assay [2], the system named is K-562 leukemia.
Assay [3] concerns MALME-3M melanoma.
For assay [4], the system named is MDA-MB-231 breast.
Assay [5] deals with SF-268 CNS.
The test system of assay [6] is SF-295 CNS.
The test system of assay [7] is SF-539 CNS.
For assay [8], the system named is M14 melanoma.
Assay [9] relates to HCT-15 colon.
The subject of assay [10] is HT29 colon.
In assay [11] the test system is SNB-75 CNS.
The subject of assay [12] is SNB-19 CNS.
Assay [13] concerns U251 CNS.
The test system of assay [14] is PC-3 prostate.
Assay [15] relates to SK-MEL-5 melanoma.
Assay [16] relates to UACC-62 melanoma.
Assay [17] relates to LOX IMVI melanoma.
The test system of assay [18] is SK-MEL-28 melanoma.

As to `CCN(CC)C(=O)C[N+](C)(C)CCOC(c1ccccc1)c1ccccc1`, the growth was 103% in assay [1]; 109% in [2]; 98.5% in assay [3]; 117% in assay [4]; 103% in assay [5]; 99.5% in assay [6]. Besides, the growth in assay [7] was 102%; in assay [8], 100%; in [9], 101%; in [10], 105%; in assay [11] it was 75.4%; in assay [12], 106%. Also, the growth was 110% in assay [13]; 100% in assay [14]; 103% in assay [15]; 106% in [16]; 97.7% in assay [17]; 105% in assay [18].
In the case of `NN1C(=O)CSC1=S`, the growth in assay [1] is 108%; in assay [2] it was 101%; in assay [3], 109%; in assay [4], 105%; in [5], 95.9%; in [6], 105%. Further, the growth is 105% in assay [7]; 97.6% in [8]; 105% in assay [9]; 83.9% in assay [10]; 95.6% in assay [11]; 116% in assay [12]. Also, the growth in [13] is 85.6%; in [14], 93.4%; in assay [15] it was 104%; in [16], 116%; in assay [17], 98.6%; in assay [18] it was 115%.
Consider `COc1ccc(OC)c(NC2=C(SCCc3ccccc3)C(=O)c3ccccc3C2=O)c1`, for which the growth in assay [1] was 92.2%; in assay [2], 91.2%; in [3], 90.8%; in [4] it was 62.8%; in [5], 84.6%; in [6], 92.2%. For the same compound, the growth in [7] is 85.7%; in assay [8], 83.3%; in [9], 64.2%; in [10], 106%; in [11] it was 78%; in assay [12] it was 82.2%. In addition, the growth in [13] was 77%; in assay [14], 64.7%; in assay [15] it was 80.9%; in assay [16], 62.1%; in assay [17] it was 66.4%; in assay [18], 108%.
For `CC(C)C1CCC(C)C(C2(C#N)C(N)=NC(N)=C2C#N)C1=O` (centres undefined), the growth is 102% in assay [1]; 98.7% in assay [2]; 92.3% in assay [3]; 95.8% in [4]; 97.3% in [5]; 103% in assay [6]. Further, the growth was 97.7% in [7]; 96.1% in [8]; 101% in assay [9]; 96.2% in assay [10]; 84% in [11]; 101% in assay [12]. The growth in assay [13] was 99.7%; in [14], 86%; in [15], 101%; in assay [16], 102%; in assay [18], 107%.
As to `COc1ccc(C2CC(=O)c3c(O)c(OC)c(OC)c(OC)c3O2)c(O)c1` (centres undefined), the growth was 22.2% in [1]; 13.9% in assay [2]; 64.7% in [3]; 24.9% in assay [4]; 44.4% in assay [5]; 7.86% (active) in [6]. The growth is -7.78% (active) in [7]; 12.6% in assay [8]; 10.3% in assay [9]; 65.3% in assay [10]; 38.1% in assay [11]; 35.6% in assay [12]. In addition, the growth in assay [13] is 24.3%; in assay [14], 29%; in assay [15], 20%; in assay [16], 37%; in [17], 44.2%; in [18], 61.2%.
As to `C=C1C[C@H](O)[C@H](Br)C(C)(C)[C@@]12CCC(C)=C(Cl)C2`, the growth in assay [1] is 22.7%; in assay [2], 12.3%; in assay [3] it was 38.5%; in assay [4] it was 22.4%; in [5], 30.9%; in [6], -3.01% (active). The growth was 34% in assay [7]; -19.7% (active) in [8]; -4.29% (active) in [9]; 3.04% (active) in assay [10]; 52.9% in assay [11]; 40.7% in assay [12]. Also, the growth was 20.4% in [13]; 16.6% in [14]; -60.8% (active) in assay [15]; -11.8% (active) in assay [16]; 30.1% in assay [18].
For `COc1ccc(-c2nc(N)ncc2Oc2ccccc2OC)c(O)c1`, the growth in assay [1] was 34.9%; in assay [2], 12.2%; in assay [3], 48%; in [4], 51.9%; in assay [5], 46.3%; in assay [6], -0.599% (active). Also, the growth in assay [7] is 8.99% (active); in [8] it was 12.5%; in [9], 17.2%; in [10], 10.3%; in [11] it was 10.8%; in assay [12], 41.5%. In addition, the growth is 30.6% in [13]; 31% in assay [14]; 25% in assay [15]; 51% in [16]; 34% in [17]; 63.1% in assay [18].
`COc1ccc(CCCc2c3[n+](cc4c(OC)c(OC)ccc24)CCc2cc4c(cc2-3)OCO4)cc1`: the growth in assay [1] was 79.3%; in assay [2], 57.8%; in assay [3] it was 94.4%; in assay [4] it was 84.6%; in assay [5], 63%; in [6], 78.9%. In addition, the growth in assay [7] is 92.3%; in assay [8], 85.1%; in assay [9], 102%; in assay [10], 47.2%; in assay [11] it was 88.3%; in [12] it was 60.4%. For the same compound, the growth in assay [13] is 40.8%; in assay [14], 58.2%; in assay [15] it was 39%; in assay [16], 49.7%; in assay [17], 57.8%; in [18], 63.1%.
`CCc1cc2c(c3ccc(C(=O)CBr)cc13)CCCC2`: the growth in [1] was 107%; in [2], 86.4%; in [3], 95.9%; in assay [4] it was 99.8%; in assay [5], 92.2%; in [6] it was 105%. For the same compound, the growth in [7] is 98.3%; in assay [8], 107%; in [9], 101%; in assay [10], 91.7%; in [11], 91.5%; in [12], 108%. Also, the growth in assay [13] is 95.1%; in [14], 96%; in assay [15] it was 106%; in assay [16], 91.8%; in [17] it was 93.3%; in [18], 108%.
For `COc1ccc2c(CCCC(c3ccccc3)c3ccccc3)c3[n+](cc2c1OC)CCc1cc2c(cc1-3)OCO2`, the growth is -13.4% (active) in assay [1]; -15.4% (active) in assay [2]; -66.7% (active) in [3]; -63.4% (active) in assay [4]; -58% (active) in assay [5]; -32.2% (active) in [6]. Moreover, the growth in [7] was -38.1% (active); in [8], -67.5% (active); in assay [9] it was 13.2%; in assay [10] it was -2.94% (active); in assay [11], -19.1% (active); in assay [12], -16.4% (active). Further, the growth in assay [13] is -76.2% (active); in assay [14], -68.8% (active); in [15], -100% (active); in [16] it was -71.7% (active); in assay [17], -100% (active); in assay [18], -78.7% (active).
For `CCCCCCCCCCCC[n+]1ccccc1`, the growth in assay [1] is 16%; in [2], 6.1% (active); in [3], 0.501% (active); in assay [4], -2.58% (active); in assay [5], 11.5%; in assay [6], -36.5% (active). Also, the growth in assay [7] is -2.41% (active); in assay [8] it was -41.3% (active); in assay [9], 39.4%; in assay [10] it was 1.53% (active); in assay [11], 0.831% (active); in assay [12], 8.57% (active). Moreover, the growth in [13] was -0.664% (active); in assay [14], -38.2% (active); in assay [15] it was -95.3% (active); in assay [16], -41.9% (active); in assay [17], -40.9% (active); in [18], 21.4%.
For `COC(=O)[C@]12CC[C@@H](C)[C@H](C)[C@@H]1C1=CC[C@@H]3[C@@]4(C)C(C=O)=C[C@@](C)(COS(C)(=O)=O)C4=CC[C@@]3(C)[C@]1(C)CC2`, the growth in [1] is -92.2% (active); in assay [2] it was -6.44% (active); in [3], -77.7% (active); in assay [4], -55.4% (active); in [5], -57.1% (active); in [6] it was -60.2% (active). The growth in [7] was -69.8% (active); in [8], -55.8% (active); in assay [9] it was -80.5% (active); in [10] it was -63.2% (active); in assay [11], -25.1% (active); in assay [12], -5.33% (active). Besides, the growth in assay [13] was -93.6% (active); in [14], -19.9% (active); in assay [15] it was -98.2% (active); in assay [16] it was -73.4% (active); in [17], -98.7% (active); in assay [18] it was -72.3% (active).
Regarding `COc1ccc(-c2nocc2-c2cc(OC)c(OC)c(OC)c2)cc1`, the growth in assay [1] is 15.2%; in [2], 12.8%; in assay [3], 60.3%; in assay [4], 25.8%; in assay [5], 39%; in [6], -4.64% (active). The growth was 2.52% (active) in assay [7]; 3.03% (active) in assay [8]; 9.74% (active) in [9]; 0.361% (active) in assay [10]; 32.8% in assay [11]; 34.9% in [12]. Also, the growth is 19.1% in assay [13]; 29% in [14]; 7.25% (active) in assay [15]; 13% in assay [16]; 43.5% in [17]; 49.8% in assay [18].
As for `CSc1nc2ncnc(SC)c2[nH]1`, the growth in [1] was 110%; in [2] it was 100%; in assay [3], 110%; in assay [4], 107%; in assay [5], 102%; in assay [6], 102%. For the same compound, the growth in [7] is 103%; in [8], 97.9%; in [9], 110%; in [10] it was 89.6%; in assay [11] it was 86.8%; in [12], 116%. Further, the growth is 83.9% in [13]; 91.6% in assay [14]; 106% in assay [15]; 110% in [16]; 107% in assay [18].
Consider `COc1ccc2nc3cc(Cl)ccc3c(Nc3ccc(N(C)C)cc3)c2c1`, for which the growth in [1] is 91%; in assay [2] it was 80.2%; in [3], 106%; in [4], 89.8%; in assay [5], 94.5%; in assay [6], 86.8%. The growth in assay [7] is 95.1%; in [8] it was 98.2%; in [9], 91.1%; in assay [10] it was 72.1%; in assay [11], 111%; in assay [12] it was 101%. Moreover, the growth was 93.5% in assay [13]; 85.4% in assay [14]; 100% in [15]; 98.1% in assay [16]; 112% in [18].
Take `Cc1sc2c(c1C)c(=O)nc1c(-c3nc4ccccc4s3)n[nH]n12`: the growth in assay [1] is 106%; in assay [2] it was 94%; in assay [3], 97.1%; in [4], 87.6%; in [5] it was 96.1%; in [6] it was 92.3%. In addition, the growth in assay [7] is 96.5%; in [8] it was 98.6%; in assay [9], 100%; in [10], 101%; in assay [11] it was 95.3%; in assay [12], 101%. Also, the growth in [13] was 98%; in [14], 78.7%; in assay [15] it was 96.7%; in assay [16], 88.4%; in assay [17], 93.3%; in assay [18] it was 101%.
